Source: ChEMBL document CHEMBL1961873, “Compounds: GSK PKIS; Assays: Nanosyn kinase panel” (2012)

Tests used:
[1] = target: Sphingosine kinase 1 (Homo sapiens) (UniProt Q9NYA1); settings: at 1 µM;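 note: mean SPHK1 inhibition value reported from the GSK PKIS kinase panel screen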
[2] = target: T1, Sphingosine kinase 2 (Homo sapiens) (UniProt Q9NRA0); settings: at 0.1 µM
T1 sequence (whole entry): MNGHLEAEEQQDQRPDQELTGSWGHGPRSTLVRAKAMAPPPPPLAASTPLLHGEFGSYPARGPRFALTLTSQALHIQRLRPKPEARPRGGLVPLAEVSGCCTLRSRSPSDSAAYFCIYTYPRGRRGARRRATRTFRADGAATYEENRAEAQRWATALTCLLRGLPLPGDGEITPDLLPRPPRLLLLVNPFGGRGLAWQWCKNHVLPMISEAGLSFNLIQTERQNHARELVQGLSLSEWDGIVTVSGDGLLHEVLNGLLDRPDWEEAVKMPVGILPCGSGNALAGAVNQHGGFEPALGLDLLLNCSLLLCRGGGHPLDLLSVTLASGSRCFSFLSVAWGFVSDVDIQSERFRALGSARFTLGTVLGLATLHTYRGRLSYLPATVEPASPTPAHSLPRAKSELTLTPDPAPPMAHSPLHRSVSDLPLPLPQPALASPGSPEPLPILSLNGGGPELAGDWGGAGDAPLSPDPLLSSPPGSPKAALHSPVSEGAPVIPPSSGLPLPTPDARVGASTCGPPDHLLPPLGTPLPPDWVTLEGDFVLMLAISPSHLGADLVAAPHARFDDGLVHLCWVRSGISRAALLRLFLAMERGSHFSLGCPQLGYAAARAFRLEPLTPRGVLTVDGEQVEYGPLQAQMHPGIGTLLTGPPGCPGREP

[3] = target: T1, Sphingosine kinase 2 (Homo sapiens); settings: at 1 µM
[4] = target: Casein kinase II subunit alpha (Homo sapiens) (UniProt P68400); settings: at 0.1 µM
Sequence of Casein kinase II subunit alpha (Homo sapiens) (P68400 whole entry, looked up): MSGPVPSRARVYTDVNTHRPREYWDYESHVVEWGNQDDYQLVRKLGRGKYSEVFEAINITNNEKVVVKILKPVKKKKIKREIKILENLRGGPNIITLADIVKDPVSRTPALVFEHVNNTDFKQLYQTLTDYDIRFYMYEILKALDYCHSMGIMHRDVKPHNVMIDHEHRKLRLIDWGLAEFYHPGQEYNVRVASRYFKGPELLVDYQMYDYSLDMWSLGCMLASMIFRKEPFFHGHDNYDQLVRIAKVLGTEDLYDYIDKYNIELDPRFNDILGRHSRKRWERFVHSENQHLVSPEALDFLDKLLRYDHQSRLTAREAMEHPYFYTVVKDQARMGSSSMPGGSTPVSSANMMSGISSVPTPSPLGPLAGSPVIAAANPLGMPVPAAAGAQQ

[5] = target: Casein kinase II subunit alpha (Homo sapiens) (UniProt P68400); settings: at 1 µM
[6] = target: T2, Inhibitor of nuclear factor kappa-B kinase subunit alpha (Homo sapiens) (UniProt O15111); settings: at 0.1 µM
T2 sequence (whole entry): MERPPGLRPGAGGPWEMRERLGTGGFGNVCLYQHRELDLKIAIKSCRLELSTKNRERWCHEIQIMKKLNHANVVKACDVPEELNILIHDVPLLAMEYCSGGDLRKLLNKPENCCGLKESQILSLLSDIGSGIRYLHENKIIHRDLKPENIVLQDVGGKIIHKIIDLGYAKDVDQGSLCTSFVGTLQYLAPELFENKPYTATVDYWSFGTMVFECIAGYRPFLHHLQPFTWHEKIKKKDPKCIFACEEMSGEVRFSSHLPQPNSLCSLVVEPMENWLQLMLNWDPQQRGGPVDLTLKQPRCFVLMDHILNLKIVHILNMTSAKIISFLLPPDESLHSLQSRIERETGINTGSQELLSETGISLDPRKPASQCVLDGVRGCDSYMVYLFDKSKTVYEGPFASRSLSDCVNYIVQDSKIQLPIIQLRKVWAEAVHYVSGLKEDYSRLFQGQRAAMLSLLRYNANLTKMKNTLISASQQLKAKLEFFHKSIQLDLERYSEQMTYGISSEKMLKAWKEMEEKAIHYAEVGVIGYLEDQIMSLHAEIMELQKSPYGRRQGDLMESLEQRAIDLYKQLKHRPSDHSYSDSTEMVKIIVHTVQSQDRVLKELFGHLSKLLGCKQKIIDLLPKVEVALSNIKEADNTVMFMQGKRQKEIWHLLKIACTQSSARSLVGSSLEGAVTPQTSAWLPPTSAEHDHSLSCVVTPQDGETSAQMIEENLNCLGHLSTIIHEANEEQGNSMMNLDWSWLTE

[7] = target: T2, Inhibitor of nuclear factor kappa-B kinase subunit alpha (Homo sapiens); settings: at 1 µM
[8] = target: T3, Inhibitor of nuclear factor kappa-B kinase subunit beta (Homo sapiens) (UniProt O14920); settings: at 0.1 µM
T3 sequence (whole entry): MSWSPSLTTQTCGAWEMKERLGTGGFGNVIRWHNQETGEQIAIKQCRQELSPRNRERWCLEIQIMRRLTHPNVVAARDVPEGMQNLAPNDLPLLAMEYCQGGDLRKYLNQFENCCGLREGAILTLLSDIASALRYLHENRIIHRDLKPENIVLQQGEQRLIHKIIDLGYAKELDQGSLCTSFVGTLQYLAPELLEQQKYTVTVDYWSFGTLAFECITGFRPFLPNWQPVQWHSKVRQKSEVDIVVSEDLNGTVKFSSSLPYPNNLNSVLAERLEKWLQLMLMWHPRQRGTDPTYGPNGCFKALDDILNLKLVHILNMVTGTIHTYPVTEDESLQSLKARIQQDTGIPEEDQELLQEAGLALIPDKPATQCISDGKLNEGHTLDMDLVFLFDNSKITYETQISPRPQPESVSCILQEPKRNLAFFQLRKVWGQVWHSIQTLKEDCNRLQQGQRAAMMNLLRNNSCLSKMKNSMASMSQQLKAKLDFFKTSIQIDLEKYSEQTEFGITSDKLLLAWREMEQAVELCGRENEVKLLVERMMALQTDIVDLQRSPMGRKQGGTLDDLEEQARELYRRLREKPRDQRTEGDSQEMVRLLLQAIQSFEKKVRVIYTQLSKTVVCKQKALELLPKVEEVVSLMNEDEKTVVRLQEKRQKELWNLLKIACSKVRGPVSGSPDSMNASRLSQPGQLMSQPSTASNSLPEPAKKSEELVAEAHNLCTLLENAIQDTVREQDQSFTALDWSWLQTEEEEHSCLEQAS

[9] = target: T3, Inhibitor of nuclear factor kappa-B kinase subunit beta (Homo sapiens); settings: at 1 µM
[10] = target: T4, Inhibitor of nuclear factor kappa-B kinase subunit epsilon (Homo sapiens) (UniProt Q14164); settings: at 0.1 µM
T4 sequence (whole entry): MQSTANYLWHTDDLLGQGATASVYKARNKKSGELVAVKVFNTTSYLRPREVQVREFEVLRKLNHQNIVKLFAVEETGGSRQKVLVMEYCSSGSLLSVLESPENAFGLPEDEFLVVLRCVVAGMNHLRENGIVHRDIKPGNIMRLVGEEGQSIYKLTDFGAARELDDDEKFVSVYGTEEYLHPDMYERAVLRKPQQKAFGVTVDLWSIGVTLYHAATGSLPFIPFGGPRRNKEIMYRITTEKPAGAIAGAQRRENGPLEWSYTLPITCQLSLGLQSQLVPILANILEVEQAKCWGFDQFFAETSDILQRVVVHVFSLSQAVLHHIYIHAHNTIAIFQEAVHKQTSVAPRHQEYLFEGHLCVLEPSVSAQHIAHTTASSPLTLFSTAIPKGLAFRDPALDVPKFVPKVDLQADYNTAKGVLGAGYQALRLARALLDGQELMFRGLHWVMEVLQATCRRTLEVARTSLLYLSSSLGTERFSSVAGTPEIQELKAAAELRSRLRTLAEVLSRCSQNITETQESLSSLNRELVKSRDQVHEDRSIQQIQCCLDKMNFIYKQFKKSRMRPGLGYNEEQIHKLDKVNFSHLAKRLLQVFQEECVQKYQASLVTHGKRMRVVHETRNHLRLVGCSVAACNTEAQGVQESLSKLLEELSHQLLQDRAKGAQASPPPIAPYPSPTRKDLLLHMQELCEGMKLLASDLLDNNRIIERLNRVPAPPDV

[11] = target: T4, Inhibitor of nuclear factor kappa-B kinase subunit epsilon (Homo sapiens); settings: at 1 µM
[12] = target: T5, Serine/threonine-protein kinase Nek1 (Homo sapiens) (UniProt Q96PY6); settings: at 0.1 µM
T5 sequence (whole entry): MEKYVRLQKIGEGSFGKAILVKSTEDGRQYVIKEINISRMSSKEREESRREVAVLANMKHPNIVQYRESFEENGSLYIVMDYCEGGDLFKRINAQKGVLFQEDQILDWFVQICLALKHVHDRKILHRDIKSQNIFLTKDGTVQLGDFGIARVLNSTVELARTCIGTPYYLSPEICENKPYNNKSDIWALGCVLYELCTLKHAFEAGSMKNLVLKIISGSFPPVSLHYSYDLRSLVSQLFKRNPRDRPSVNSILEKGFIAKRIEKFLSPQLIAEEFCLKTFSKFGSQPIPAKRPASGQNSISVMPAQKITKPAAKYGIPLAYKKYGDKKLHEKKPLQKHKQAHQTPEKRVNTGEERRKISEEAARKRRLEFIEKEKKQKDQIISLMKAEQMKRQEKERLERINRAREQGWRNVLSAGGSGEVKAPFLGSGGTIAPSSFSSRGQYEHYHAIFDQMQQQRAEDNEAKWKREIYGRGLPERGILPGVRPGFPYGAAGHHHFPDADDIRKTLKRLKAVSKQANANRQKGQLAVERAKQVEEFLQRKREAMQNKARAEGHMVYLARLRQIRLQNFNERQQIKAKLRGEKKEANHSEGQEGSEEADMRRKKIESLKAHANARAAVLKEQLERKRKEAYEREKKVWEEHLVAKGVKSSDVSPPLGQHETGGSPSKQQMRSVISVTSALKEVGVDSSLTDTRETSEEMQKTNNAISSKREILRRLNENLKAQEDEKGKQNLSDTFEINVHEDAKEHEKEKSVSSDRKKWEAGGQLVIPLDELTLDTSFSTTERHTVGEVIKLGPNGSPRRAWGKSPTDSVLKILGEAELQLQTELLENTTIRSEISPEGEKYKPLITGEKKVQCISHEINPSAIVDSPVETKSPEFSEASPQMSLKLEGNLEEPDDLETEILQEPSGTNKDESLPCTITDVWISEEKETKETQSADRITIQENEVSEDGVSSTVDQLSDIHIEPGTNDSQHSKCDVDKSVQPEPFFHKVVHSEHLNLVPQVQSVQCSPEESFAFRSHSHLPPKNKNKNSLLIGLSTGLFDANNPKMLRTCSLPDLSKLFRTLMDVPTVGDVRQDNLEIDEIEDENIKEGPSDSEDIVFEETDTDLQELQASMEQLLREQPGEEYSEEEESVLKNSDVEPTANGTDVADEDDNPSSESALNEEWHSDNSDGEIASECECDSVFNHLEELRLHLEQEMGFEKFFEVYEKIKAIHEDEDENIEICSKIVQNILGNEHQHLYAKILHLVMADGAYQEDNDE

[13] = target: T5, Serine/threonine-protein kinase Nek1 (Homo sapiens); settings: at 1 µM
[14] = target: T6, Serine/threonine-protein kinase Nek2 (Homo sapiens) (UniProt P51955); settings: at 0.1 µM
T6 sequence (whole entry): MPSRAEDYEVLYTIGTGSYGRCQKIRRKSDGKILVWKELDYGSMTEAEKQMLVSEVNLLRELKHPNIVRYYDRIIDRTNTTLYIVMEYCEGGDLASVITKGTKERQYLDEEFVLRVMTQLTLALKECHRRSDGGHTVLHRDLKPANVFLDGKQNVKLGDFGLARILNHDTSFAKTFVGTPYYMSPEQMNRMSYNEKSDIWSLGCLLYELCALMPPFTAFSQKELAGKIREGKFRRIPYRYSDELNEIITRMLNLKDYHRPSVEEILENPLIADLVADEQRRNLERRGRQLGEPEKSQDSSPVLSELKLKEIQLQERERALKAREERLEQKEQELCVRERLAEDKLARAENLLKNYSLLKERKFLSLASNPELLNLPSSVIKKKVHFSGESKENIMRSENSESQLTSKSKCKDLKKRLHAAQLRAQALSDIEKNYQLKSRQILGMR

[15] = target: T6, Serine/threonine-protein kinase Nek2 (Homo sapiens); settings: at 1 µM
[16] = target: Serine/threonine-protein kinase Nek6 (Homo sapiens) (UniProt Q9HC98); settings: at 0.1 µM
Sequence of Serine/threonine-protein kinase Nek6 (Homo sapiens) (Q9HC98 whole entry): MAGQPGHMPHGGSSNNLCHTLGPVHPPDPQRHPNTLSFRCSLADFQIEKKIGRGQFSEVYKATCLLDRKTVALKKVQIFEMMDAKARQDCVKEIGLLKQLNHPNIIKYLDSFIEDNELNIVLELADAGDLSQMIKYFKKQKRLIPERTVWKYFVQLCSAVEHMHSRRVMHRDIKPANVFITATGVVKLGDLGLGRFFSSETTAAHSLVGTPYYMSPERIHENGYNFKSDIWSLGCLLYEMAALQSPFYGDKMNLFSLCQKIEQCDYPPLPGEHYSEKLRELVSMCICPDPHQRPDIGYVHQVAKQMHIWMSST

[17] = target: Serine/threonine-protein kinase Nek6 (Homo sapiens) (UniProt Q9HC98); settings: at 1 µM
[18] = target: Serine/threonine-protein kinase Nek7 (Homo sapiens) (UniProt Q8TDX7); settings: at 0.1 µM
Sequence of Serine/threonine-protein kinase Nek7 (Homo sapiens) (Q8TDX7 whole entry, looked up): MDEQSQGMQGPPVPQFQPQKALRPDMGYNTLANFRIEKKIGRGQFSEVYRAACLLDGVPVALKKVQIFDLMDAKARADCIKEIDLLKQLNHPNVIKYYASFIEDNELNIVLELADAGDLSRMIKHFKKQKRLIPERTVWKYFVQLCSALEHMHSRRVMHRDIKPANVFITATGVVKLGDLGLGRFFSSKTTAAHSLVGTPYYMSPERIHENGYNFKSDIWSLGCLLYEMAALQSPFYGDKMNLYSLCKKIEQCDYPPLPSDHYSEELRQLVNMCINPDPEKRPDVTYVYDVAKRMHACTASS

[19] = target: Serine/threonine-protein kinase Nek7 (Homo sapiens) (UniProt Q8TDX7); settings: at 1 µM
[20] = target: T7, Serine/threonine-protein kinase Nek9 (Homo sapiens) (UniProt Q8TD19); settings: at 0.1 µM;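 note: reported value is the mean percent inhibition of NEK9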
T7 sequence (whole entry): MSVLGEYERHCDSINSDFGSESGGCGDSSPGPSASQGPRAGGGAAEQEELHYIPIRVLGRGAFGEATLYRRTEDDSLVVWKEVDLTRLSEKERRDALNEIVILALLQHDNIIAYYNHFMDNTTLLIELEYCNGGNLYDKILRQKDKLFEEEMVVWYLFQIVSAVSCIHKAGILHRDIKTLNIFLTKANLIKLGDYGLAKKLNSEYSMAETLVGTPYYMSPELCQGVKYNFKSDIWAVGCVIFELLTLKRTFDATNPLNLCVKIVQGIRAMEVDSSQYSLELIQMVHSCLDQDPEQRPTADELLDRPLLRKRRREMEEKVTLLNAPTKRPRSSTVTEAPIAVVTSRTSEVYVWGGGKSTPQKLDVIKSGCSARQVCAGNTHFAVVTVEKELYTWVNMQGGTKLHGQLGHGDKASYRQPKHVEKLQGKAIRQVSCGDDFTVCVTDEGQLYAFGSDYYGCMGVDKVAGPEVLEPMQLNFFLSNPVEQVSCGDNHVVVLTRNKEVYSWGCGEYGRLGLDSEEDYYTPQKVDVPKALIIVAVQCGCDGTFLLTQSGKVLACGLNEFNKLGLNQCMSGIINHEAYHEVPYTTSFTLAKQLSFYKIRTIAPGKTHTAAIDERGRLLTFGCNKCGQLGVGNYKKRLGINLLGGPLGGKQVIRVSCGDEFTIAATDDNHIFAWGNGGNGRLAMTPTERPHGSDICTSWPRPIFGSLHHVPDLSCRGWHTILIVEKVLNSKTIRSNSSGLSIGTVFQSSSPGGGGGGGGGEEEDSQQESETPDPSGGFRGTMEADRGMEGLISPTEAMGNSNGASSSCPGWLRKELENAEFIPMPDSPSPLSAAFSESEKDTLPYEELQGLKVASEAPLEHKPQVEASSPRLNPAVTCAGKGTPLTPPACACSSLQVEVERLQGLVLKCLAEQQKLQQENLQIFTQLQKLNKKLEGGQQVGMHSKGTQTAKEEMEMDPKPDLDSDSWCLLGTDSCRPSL

Sequence of Sphingosine kinase 1 (Homo sapiens) (Q9NYA1 whole entry): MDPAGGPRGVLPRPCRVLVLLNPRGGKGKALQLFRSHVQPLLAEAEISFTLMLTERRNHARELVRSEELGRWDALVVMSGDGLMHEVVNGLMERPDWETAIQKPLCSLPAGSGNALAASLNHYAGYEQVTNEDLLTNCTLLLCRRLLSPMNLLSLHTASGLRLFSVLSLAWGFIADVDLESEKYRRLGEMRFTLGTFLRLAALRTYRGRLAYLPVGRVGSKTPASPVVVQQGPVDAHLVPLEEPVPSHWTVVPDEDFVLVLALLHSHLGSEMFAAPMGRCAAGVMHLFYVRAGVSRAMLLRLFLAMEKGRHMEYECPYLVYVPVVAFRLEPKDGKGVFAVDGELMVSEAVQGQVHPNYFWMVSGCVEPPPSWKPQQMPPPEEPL

c1ccc(Nc2ncc(-c3ccccc3)o2)cc1
inhibition [1]: 5.25% | inhibition [2]: 0.84% | inhibition [3]: 7.14% | inhibition [4]: 8.1% | inhibition [5]: 4.81% | inhibition [6]: 4.42% | inhibition [7]: 6.78% | inhibition [8]: 5.92% | inhibition [9]: 7.79% | inhibition [10]: 3.13% | inhibition [11]: 8.49% | inhibition [12]: 2.71% | inhibition [13]: 2.57% | inhibition [14]: 5.93% | inhibition [15]: 0.59% | inhibition [16]: 1.04% | inhibition [17]: 0.47% | inhibition [18]: 3.1% | inhibition [19]: 9.54% | inhibition [20]: 12.2%
